These results are taken from PubChem BioAssay AID1745848 (National Center for Advancing Translational Sciences (NCATS), 2022).

Hit rate of the full screen: of about 2,100 compounds, about 940 (45%) were called active. About 48% were inconclusive and are not listed. So high a share suggests a set chosen from earlier hits. The list shows a part of the results. A number with no mark means an inactive call. The call rests on the fitted dose curve; in most records, active means well fitted inhibition curve with a large enough effect; inconclusive means small, poorly fitted or top-dose-only effect; inactive means no such curve, though single readings can be large or run the other way.
Potency means the concentration at half of the fitted maximal effect.

A short description of the experiment: Confirmatory qHTS for Inhibitors of ATXN expression. Further: nearly all actives have a fitted effect of over 65% in size.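 On activity change, negative = inhibition: 0% = DMSO vehicle wells and -100% = medium-only wells without cells.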 The note with it: ATXN2-luciferase reporter cells, luminescence, 24 h; series mostly up to 57.5 µM; activity change, negative = inhibition: at the top concentration. From the text: PI: Daniel Scoles Ph.D. University of Utah School of Medicine, Salt Lake City, Utah MLPCN Grant: NS073009 Spinocerebellar ataxia type 2 (SCA2) is a multisystem neurodegenerative disease caused by a dominantly acting mutation leading to expansion of a polyQ domain in the ataxin-2 protein (ATXN2). SCA2 patients develop progressive ataxia and later lose function in other neuronal systems. Prominent parkinsonian signs develop in some patients. Like many neurodegenerative disorders, no symptomatic or disease-modifying treatments are known. The primary objective of the proposed research is to identify compounds inhibiting ATXN2 expression and to test them for efficacy in SCA2 mouse models. We have developed a cell-based assay paired with an in vivo mouse model using identical luciferase expression constructs. This approach takes advantage of an ATXN2-luciferase transgene, with the luciferase gene flanked by the upstream and downstream portions of the ATXN2 gene. Here we describe a 5-7 dose quantitative high thoroughput screen (qHTS) for compounds lowering ATXN2 expression. We screened the NIH Molecular Libraries Small Molecule Repository (MLSMR) and NCGC's mechanistically annotated (MIPE) and drug repurposing (NPC) collections of compounds for lowering expression of an ATXN2-luciferase reporter in HEK-293 cells. The assay is a multiplexed cell viability assay to ensure target reduction in the absence of cytotoxicity. Secondary qHTS assays included a CMV-luciferase reporter expressed in HEK-293 cells as well as a biochemical assay using recombinant luciferase to detect inhibitors of the reporter enzyme. Compounds that inhibit ATXN2 expression but is not cytotoxic were selected for confirmatory and secondary screens.
PROTOCOL TABLE (as described by Inglese J, Shamu CE and Guy RK. 2007) SEQUENCE No. (e.g., 1, 2, 3, etc.); PARAMETER (e.g., Cells, Incubation, Reagent, etc.); VALUE; DESCRIPTION. 1; Cells; 4 uL; white, solid bottom, 1536-well Greiner assay plate. 2; Incubation; 2 hr; 37 degree C in 5% humidified CO2. 3; Compounds; 23 nL; Kalypsis pintool (Wako USA) equipped with a 1536-well pin head. 4; Incubation; 24 hr; 37 degree C in 5% humidified CO2. 5; Reagent; 1 uL; Gly-Phe-7-Amino-4-trifluoromethylcoumarin. 6; Incubation; 30 min; 37 degree C in 5% humidified CO2. 7; Detection; Fluorescence; ViewLux plate reader (PerkinElmer). 8; Reagent; 3 uL; SteadyGlo luciferase solution (Promega). 9; Incubation; 5 min; room temperature. 10; Detection; Luminescence; ViewLux plate reader (PerkinElmer). NOTES (numbers refer to Sequence numbers above) 1. […] expressing ATXN2-luciferase reporter were suspended in phenol-red free DMEM and dispensed in assay plates using a Multidrop Combi dispenser (Thermo Fisher Scientific). Wells containing medium only were plated on each plate, and values were used to normalize (100% inhibition) in the luciferase and CellTiter-Fluor assays. 2. Assay plates were incubated. Evaporation was prevented by covering assay plates with metal lids containing holes to allow gas diffusion. 3. Compounds were added in a dose response manner with the final concentrations of 57, 11.4, 2.28, 0.46, 0.091, 0.018, 0.0037 uM. Vehicle-only plates, with DMSO being pin-transferred to columns 5-48, were inserted uniformly at the beginning and the end of each library to monitor and record any shifts in assay performance. 5. 125 uM Gly-Phe-7-Amino-4-trifluoromethylcoumarin (MP Biomedicals) working concentration was used at a final concentration of 25 uM. 7. To assess cell viability; the assay plates were read using the ViewLux high-throughput CCD imager (PerkinElmer), wherein single end-point fluorescence measurement was acquired (excitation 405/10; emission 540/25 nm). 8. Detection reagent SteadyGlo Luciferase (Promega) was added to the assay plate. 10. Luminescence is then measured on the ViewLux imager equipped with a clear emission filter using a 2 sec exposure. […]
In the case of `CCCCCCC(=O)N/N=C/c1c(O)n(CCCC)c(=S)[nH]c1=O`, the Potency is 15.8 µM (active).

Turning to `Clc1ccc2[nH]c3c(c2c1)CCNC3`, the Potency was 3.16 µM (active).

On to `CCCCC(=O)N/N=C/c1c(O)n(CCC2=CCCCC2)c(=O)[nH]c1=O`, for which the Potency is 15.8 µM (active).

Turning to `Cc1ccc(N2C(=O)NC(=O)/C(=C/C=C/c3ccco3)C2=O)cc1`, the Potency was 2.82 µM (active).

With `COc1cc(C(=O)NN=Cc2ccc(N(CCCl)CCCl)cc2)cc(OC)c1OC`, the Potency was 8.91 µM (active).

For the molecule `COc1cccc2c1C(=O)c1c(O)c3c(c(O)c1C2=O)CC(O)(C(C)=NO)CC3OC1CC(N)C(O)C(C)O1` (stereo not given), the Potency was 0.708 µM (active).

In the case of `CCC(C)N1C(=O)/C(=C\c2cnc(N(C)C)nc2)C(=O)NC1=S` (stereo not given), the “activity change, negative = inhibition” value was -13.2%.

`C[C@@H]1O[C@@H](O[C@@H]2C=C3CC[C@@H]4C(CC[C@]5(C)[C@@H](c6ccc(=O)oc6)CC[C@]45O)[C@@]3(C)CC2)[C@H](O)[C@H](O)[C@H]1O` (stereo not given in full): the Potency was 0.112 µM (active).

On to `CC(C)c1oc(=O)cc2c1[C@@H](O)[C@H]1OC(=O)[C@@]3(C)CC[C@@H](O)[C@@]2(C)C13` (stereo not given in full), for which the Potency is 3.16 µM (active).

As for `CCC1(OC(=O)CN)C(=O)OCc2c1cc1n(c2=O)Cc2cc3ccccc3nc2-1` (stereo not given), the Potency was 0.0398 µM (active).

`O=[N+]([O-])c1oc2ccc3ccccc3c2c1CCO`: the Potency was 14.1 µM (active).

As for `CCCCCCC(=O)N/N=C/c1c(O)n(CCc2ccccc2)c(=O)[nH]c1=O`, the Potency is 12.6 µM (active).

`O=c1[nH]c2ccccc2n1C1CCN(C(CCc2ccccc2)c2nnnn2C2CCCC2)CC1` (stereo not given): the Potency is 22.4 µM (active).

On to `CN1CN(c2ccccc2)C2(CCN(CCCSc3ccccc3NC(=O)/C=C/c3ccccc3)CC2)C1=O`, for which the Potency was 28.2 µM (active).

With `CC1OC(OC2C(O)CC(OC3C(O)CC(OC4CCC5(C)C(CCC6C5CCC5(C)C(C7=CC(=O)OC7)C(O)CC65O)C4)OC3C)OC2C)CC(O)C1O` (stereo not given), the Potency is 0.316 µM (active).

Consider `Cc1cc(N(CCCl)CCCl)ccc1C=NNC(=O)c1cccnc1`, for which the Potency was 1.58 µM (active).

Take `Cc1ccc(/C=C2\C(=O)NC(=S)N(c3ccccc3F)C2=O)s1`: the Potency is 3.16 µM (active).

For the molecule `CC(C)(C)n1nnnc1C(CCc1ccccc1)N1CCC(n2c(=O)[nH]c3ccccc32)CC1` (stereo not given), the Potency was 28.2 µM (active).

With `Oc1c(Cl)cccc1Cc1cc(Cl)cc(Cl)c1O`, the Potency is 15.8 µM (active).

Regarding `CCC1CN2CCc3cc(OC)c(OC)cc3C2CC1CC1NCCc2c1[nH]c1ccc(O)cc21` (stereo not given), the Potency is 0.0398 µM (active).

On to `COC1C(O)C(C)OC(OC2CCC3(C)C(CCC4C3C(O)CC3(C)C(C5=CC(=O)OC5)CCC43O)C2)C1O` (stereo not given), for which the Potency is 0.316 µM (active).

Take `CC(=O)OC1CC2(O)C3CCC4CC(O)CCC4(C)C3CCC2(C)C1C1=CC(=O)OC1` (stereo not given): the Potency is 0.316 µM (active).

In the case of `COC(=O)c1nc(-c2ccc3c(n2)C(=O)C(N)=C(OC)C3=O)c(N)c(-c2ccc(OC)c(OC)c2O)c1C`, the Potency is 14.1 µM (active).

With `N#Cc1ncc(N=Cc2ccc(N(CCCl)CCCl)cc2)s1`, the Potency was 2 µM (active).

On to `Cc1ccc(N2C(=O)NC(=O)/C(=C\c3cc(C)n(-c4sc5c(c4C#N)CCCC5)c3C)C2=O)cc1`, for which the Potency is 10 µM (active).

`CCC(C)(O)C(=O)OC1C(=O)OC2CC3C(C)=CC(=O)C(O)C3(C)C3C4(O)OCC23C1C(C)C4O` (stereo not given): the Potency was 0.251 µM (active).

As for `COc1ccc(CC2C(=O)NC(C)C(=O)N(C)C3C(=O)N(C)C(Cc4ccc(O)c(c4)Oc4ccc(cc4)C3O)C(=O)NC(C)C(=O)NC(C)C(=O)N2C)cc1` (stereo not given), the Potency is 0.316 µM (active).

Turning to `C[C@]12CC[C@H](O)C[C@H]1CC[C@@H]1C2CC[C@]2(C)[C@@H](C3=CC(=O)OC3)[C@@H](O)C[C@]12O` (stereo not given in full), the Potency is 0.355 µM (active).

Take `CC12CCC(O)CC1CCC1C2CCC2(C)C(C3=CC(=O)OC3)C(O)CC12O` (stereo not given): the Potency was 3.16 µM (active).

In the case of `COc1ccc(C[C@H]2NC[C@H](O)[C@H]2OC(C)=O)cc1`, the Potency was 0.0282 µM (active).

Take `CSCCC(c1nnnn1-c1c(C)cccc1C)N1CCC2(CC1)C(=O)NCN2c1ccccc1` (stereo not given): the Potency is 35.5 µM (active).

Turning to `c1ccc2sc(N3CCNCC3)nc2c1`, the “activity change, negative = inhibition” value was -24.4%.

Take `O=C(NN=Cc1ccc(N(CCCl)CCCl)cc1)c1cc(=O)[nH]c(=O)[nH]1`: the Potency is 3.16 µM (active).

With `COc1ccc(CC2NCC(O)C2OC(C)=O)cc1` (stereo not given), the Potency is 0.224 µM (active).

Regarding `CC[C@@]1(O)C(=O)OCc2c1cc1n(c2=O)Cc2cc3c(NC(=O)CN)cccc3nc2-1`, the Potency is 0.112 µM (active).
